Only some compounds are listed: those with a hit (about 6.1% of all), similar ones and a draw of the others.
DRD3 agonist: activates the human D3 dopamine receptor | P35462 | D3R DiscoveRx beta-arrestin cells, luminescence, 90 min | max activation, % | actives 0.58% (n = 410,000) | AID 652048; in the data active = max activation above about 30%
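Cells at 1500/well, incubated overnight, then treated with pinned compounds (dopamine as control) for 90 min at 37 degrees C. DiscoveRx reagent added for 30 - 60 minutes at room temperature; luminescence read.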
ERG-DNA inh: ERG Ets/DNA interaction inhibition | P11308 | fluorescence polarization, His-ERG Ets domain / labelled DNA | Potency, µM (doses to about 76.9 µM), most hits filed as inhibitors | actives 0.028% (n = 370,000) | AID 624246; active = well fitted inhibition curve with a large enough effect in the polarisation, with a control signal flat; inconclusive = small, poorly fitted or top-dose-only effect, or effect the other way, or a change in a side signal; inactive = no such curve, though single readings can be large or run the other way; the % refers to the polarisation;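 note: polarization taken with two DNA probes labelled with fluorescein and Texas red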
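His-tagged ERG Ets domain (1 uM in the protein solution; 300mM KCl, 50mM Tris-HCl, 1mM EDTA, 1mM DTT, pH 7.5) received compound, then a probe mix of 5 nM fluorescein-DNA and 100nM Texas-615-DNA. Fluorescence polarization was read for both dyes.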
D3 antag: antagonists of human D3 dopamine receptor; P35462; D3R cells, DiscoveRx beta-arrestin luminescence, antagonist mode; active compounds read low; max response, negative = inhibition, %; actives 2.5% (n = 360,000); AID 652054; in the data active = max response below about -50%; inconclusive = no clear call, values can overlap the other calls
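Cells plated overnight at 1500 cells/well, then exposed to library compounds with dopamine controls for 90 minutes at 37 degrees C. DiscoveRx reagent added for 30–60 minutes at room temperature; luminescence read, quantitative HTS format.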
D1 ag: human D1 receptor agonism. HEK293 T-REx D1 cells, calcium flux, agonist mode. actives 1% (n = 360,000). AID 504660. activation, % at 2 µM. P21728; in the data active = activation above about 30%
Target sequence (P21728 whole entry, looked up): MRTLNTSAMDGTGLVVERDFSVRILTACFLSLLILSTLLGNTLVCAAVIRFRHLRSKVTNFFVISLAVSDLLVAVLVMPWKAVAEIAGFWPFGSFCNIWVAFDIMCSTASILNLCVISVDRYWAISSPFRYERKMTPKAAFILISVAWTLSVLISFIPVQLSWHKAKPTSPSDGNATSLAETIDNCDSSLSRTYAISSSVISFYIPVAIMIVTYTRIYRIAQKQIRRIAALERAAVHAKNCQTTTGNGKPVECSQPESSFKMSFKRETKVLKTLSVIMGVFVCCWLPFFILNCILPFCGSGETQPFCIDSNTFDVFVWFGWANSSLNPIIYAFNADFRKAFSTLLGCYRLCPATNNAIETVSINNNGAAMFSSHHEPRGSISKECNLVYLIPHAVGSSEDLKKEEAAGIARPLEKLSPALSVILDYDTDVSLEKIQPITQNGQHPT
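Tetracycline-induced HEK293 TREx D1 cells, force-coupled to calcium signalling, were dye-loaded with a no-wash calcium kit. Compound was pin-added after a 10 s baseline. Fluorescence was read kinetically at 1 cycle/s for 180 s, with calcium rises flagged as agonism.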
D1 PAM: potentiators of human D1 dopamine receptor | HEK293 TREx D1 cells, calcium flux, dopamine EC20 potentiation | potentiation, % at 10 µM | actives 0.036% (n = 360,000) | AID 504651; in the data active = potentiation above about 30%
D1 antagonist: blocks dopamine activation of the human D1 receptor; P21728; HEK293 TREx D1 cells, calcium flux, dopamine EC80; active compounds read low; activity change, negative = inhibition, % at 10 µM; actives 3.2% (n = 360,000); AID 504652; in the data active = activity change below about -30%
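Antagonism measured as reduced calcium response to an EC80 dopamine addition following 180 s compound pre-read; cells were inducible HEK293 Trex D1 plated overnight at 30 C, read kinetically at 1 cycle/sec.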
Large screens that a line does not name were inactive.

Cc1cccc(-c2nn(-c3ccccc3)cc2C(=O)N2CCN(C3CCS(=O)(=O)C3)CC2)c1 (stereo not given)	none
COc1cc2c(=O)n(CCCN3CCOCC3)c(=S)[nH]c2c(OC)c1OC	D3 antag -83.5
CC(Oc1ccc(Cl)cc1)C(=O)NNC(=S)NC(=O)c1ccco1 (stereo not given)	D1 ag 44.0
N=C1C=CC(=C(c2ccc(N)cc2)c2ccc(N)cc2)C=C1	D3 antag inconclusive (no result: ERG-DNA inh, D1 ag, D1 PAM, D1 antagonist)
Cc1ccc(C)c(OCC(=O)Nc2ccc3c(c2)OCO3)c1	none (no result: ERG-DNA inh)
CN1CCc2c(sc3c2C(=O)NC(c2ccc(C(C)(C)C)cc2)N3)C1 (stereo not given)	ERG-DNA inh inconclusive, D1 ag 37.3 (no result: D3 antag)
CCc1ccc(NC(=O)CC2C(=O)N(c3ccc(Cl)cc3)C(=O)N2Cc2cccs2)cc1 (stereo not given)	DRD3 agonist 43 (no result: D3 antag)
CCCCn1nc(NS(=O)(=O)c2cccc3nonc23)c2cc3cccc(C)c3nc21	none
CC(C)Sc1nc2c([nH]1)c(=N)ncn2Cc1ccccc1	none
Cc1ccc(/C=N/N2CCN(c3ccc(Cl)cc3)CC2)o1	D1 antagonist -48
CC(C)N1CC(C(=O)Nc2ccc(Cl)c(Cl)c2)CC1=O (stereo not given)	DRD3 agonist 72
CCOc1cc(C(=O)NCc2nc(-c3cccc(C)c3)no2)cc(OCC)c1OCC	D1 antagonist -30.7 (no result: D3 antag)
CC(C)NC(=S)N1CCC(Cc2ccccc2)CC1	none
O=[N+]([O-])c1ccccc1-c1ccc(/C=N/n2cnnc2)o1	none
O=C(NCC(c1cccnc1)N1CCc2ccccc21)c1ccc(F)c(F)c1 (stereo not given)	none (no result: D3 antag)
CC1(c2ccccc2)NC(=O)N(CC(=O)Nc2ccccc2N2CCCC2)C1=O (stereo not given)	D1 ag 38
Cc1ccc(NC(=O)c2c(C)nc3sc(C(=O)Nc4ccc(F)cc4)c(N)c3c2-c2ccccc2Cl)c(C)c1	D1 antagonist -39.0 (no result: D3 antag)
COCCNC(=O)COc1ccc(Nc2ccccc2)cc1	none
C[C@H](CO)N1C[C@H](C)[C@@H](CN(C)Cc2ccc(Oc3ccccc3)cc2)Oc2c(NC(=O)C3CC3)cccc2C1=O	DRD3 agonist 35 (no result: D1 ag, D1 PAM, D1 antagonist)
Cc1cccc(N2C(=O)C(CC(=O)Nc3ccc(Cl)cc3)N(Cc3ccco3)C2=O)c1 (stereo not given)	none (no result: D3 antag)
COc1ccccc1/C=C/CN1CCC(n2nccc2NC(=O)CCc2ccccc2)CC1	D3 antag inconclusive, D1 ag 31
Cc1ccccc1OCCn1c(=N)n(C(C)C)c2ccccc21	D1 ag 43 (no result: D3 antag)
CC1(C)N=C(c2cccc(F)c2)C(=O)N1	DRD3 agonist 43.4
Cc1ccc(-n2ccnc(NCc3ccccc3)c2=O)cc1C	D1 antagonist -35 (no result: D3 antag)
CCc1ccccc1NC(=O)c1nnn(Cc2ccc(Cl)cc2)c1N	D1 ag 56 (no result: D3 antag)
O=C(CCNC(=O)c1ccc(Cl)cc1)NCC(c1ccco1)N1CCCCC1 (stereo not given)	none
Cc1ccc(CNC(=O)CSCc2ccccc2)cc1	none
COc1ccc(C)cc1NC(=O)CSc1nnc(-c2cc3cccc(OC)c3o2)n1N	none
O=C(Cc1ccc(Cl)cc1)Nc1ccc(S(=O)(=O)N2CCOCC2)cc1	D1 ag 34
CC(C)(C)NC(=O)NC(=O)COC(=O)c1cccc(F)c1	none
O=C(O)c1ccc(CN2C[C@@H](CO)O[C@@H](n3cnc4c(N5CCOCC5)ncnc43)C2)cc1	none (no result: ERG-DNA inh, D1 ag, D1 PAM, D1 antagonist)
CCOc1ccc(NC(=O)c2c(NCc3cccnc3)sc3c2CCCC3)cc1	none (no result: D3 antag)
O=C(Nc1c(C(=O)N2CCN(c3ccc(F)cc3)CC2)oc2ccccc12)c1c(F)cccc1F	D1 antagonist -59 (no result: D3 antag)
O=C(N/N=C\c1ccc(S(=O)(=O)O)o1)c1ccc2c(c1)OCO2	none
CC(C)n1cc(C(=O)c2ccccc2O)cc(C#N)c1=O	none
COc1cc(OC)c(NC(=O)C(=O)CC(=O)c2ccc(C)cc2C)cc1Cl	D3 antag inconclusive

Compound activity from PubChem.
